# Measurements: ChEMBL document CHEMBL4513216, “Probing the Open Global Health Chemical Diversity Library for Multistage-Active Starting Points for Next-Generation Antimalarials” (ACS Infect Dis, 2020)
# Screen size: about 65,000 compounds; about 2,100 (3.2%) showed an effect of 50% or more. The median lay at about -52%. The full list was thinned out, with strong results kept by preference.
# Test system: Plasmodium falciparum
# Assay: Screen against P. falciparum Asexual Blood Stage (ABS), at 5uM
# Type: functional, Dd2
# Conditions: tested at 5 uM
row,SMILES,INHIBITION
1,CC(Oc1ccc2c(c1)OCO2)C(=O)N1CCC(N2CCOCC2)CC1 (stereo unspecified),-162%
2,CC(NCC(N)=O)c1c(F)cccc1Cl (stereo unspecified),-21.3%
3,CN1CC(c2ccccc2)CC2(CCN(C(=O)c3ccccc3)CC2)C1 (stereo unspecified),18.1%
4,CCCn1cc(NC(=O)c2ccc(S(=O)(=O)CC)cc2)ccc1=O,-1.56%
5,COCC(O)CNC(=O)Nc1ccc(Cl)cc1-n1cccc1 (stereo unspecified),-45.8%
6,CCS(=O)(=O)N1CCc2c(cccc2NC(=O)NCCO)C1,-14.1%
7,COCCNc1nnc(S(=O)(=O)CCC(C)(C)C#N)s1,-77.6%
8,Cn1ccnc1C(O)(CCNCc1ccco1)C(F)(F)F (stereo unspecified),64.6%
9,c1ccc(OCCNCc2cccs2)nc1,-79.1%
10,CC(=O)NC1CCCN(Cc2csc(-c3ncccn3)n2)C1 (stereo unspecified),-89.8%
11,CCn1c(CN(C)Cc2cnc(C)s2)nc2cc(F)ccc21,-16.6%
12,Cc1ccccc1N1CCCN(C(=O)CC2CN(C(C)C)CCO2)CC1 (stereo unspecified),11.3%
13,NC(=O)C1CCN(C(=O)NCc2cccnc2OCC(F)(F)F)C1 (stereo unspecified),-75.2%
14,Cc1ncsc1CN1C[C@H](NC(=O)C2CCOCC2)[C@@H](C(C)C)C1,-21.1%
15,Cc1cnn(C2CN(CC(=O)NCCCc3ccccc3)C2)c1,-108%
16,CC(=O)N1CCCC1c1cc(N2CCN(CC(C)(C)C)CC2)cc(C)n1 (stereo unspecified),-126%
17,Cc1ccc(C(=O)N2C[C@H]3CCC[C@@]3(COc3ccccn3)C2)nc1,9.4%
18,CCC(C)c1noc(C2CCN(C(=O)c3ccccn3)CC2)n1 (stereo unspecified),-122%
19,CC(=O)N(Cc1ncc(C(C)C)o1)C1CCN(Cc2ccno2)C1 (stereo unspecified),45.7%
20,CCC1=N[C@@]2(CC[C@@H]3CN(Cc4ccccc4F)C[C@@H]32)C(=O)N1CC,39.8%
21,CCOc1ncccc1CNCc1c(C(C)C)nn(C)c1N(C)C,-7.19%
22,Cc1cc(NC(=O)CN2CCCC(Cn3nc(C)nc3C)C2)n(C)n1 (stereo unspecified),54.5%
23,CC1CN(c2ncccc2C(=O)Nc2cccc3c2CCCC3)CCN1 (stereo unspecified),10.3%
24,CC(C)Oc1ccc(CNC(=O)CC(F)(F)F)cc1F,-29.4%

row,SMILES,INHIBITION
1,O=C1CC(c2ccncc2)c2c(sc3c2CCCC3)N1 (stereo unspecified),56.8%
2,COCc1ccccc1CNC(=O)CN1CCCC1c1noc(C)n1 (stereo unspecified),51.2%
3,CN(Cc1ccccc1)c1ncccc1CNC1CCSCC1,26.2%
4,Cc1cc(C(=O)N2CCc3ncc(CN4CCCC4)n3CC2)no1,-1.1%
5,CC(C)c1cc(C(=O)NCCCN(C)C)nc(N2CCCC2)n1,52.7%
6,CCOCC(O)CN1CCN(C(=O)C2CCCCC2)CC1 (stereo unspecified),-108%
7,Cc1cc(F)ccc1C(=O)N1C[C@@H]2COC[C@]2(CN(C)C)C1,-31.2%
8,CC(C)NC(=O)[C@H]1C[C@H]2OCC[C@H]2N(Cc2ccc3ccccc3n2)C1,3.39%
9,Cc1cc(Nc2ccc(F)cn2)cc(C2CCN(Cc3ncc[nH]3)C2)n1 (stereo unspecified),-49.2%
10,Nc1nc2c(c(NC(Cn3cccn3)c3ccccc3)n1)CCNCC2 (stereo unspecified),-40.8%
11,CC(C#N)CSc1ccccc1NCC(=O)NC(C1CC1)C1CC1 (stereo unspecified),56.3%
12,Cn1cc(Cl)cc1C(=O)N1CCCN(Cc2cccs2)CC1,-60.9%
13,CCOc1ccc(OCC)c(NCc2cc(C)on2)c1,-105%
14,O=C(COc1ccc2c(c1)CCC2)NS(=O)(=O)c1cccnc1,51.8%
15,CC(=O)NCCC(=O)NCC1(c2c(F)cccc2F)CCCC1,-77.3%
16,COC(=O)CN(C(=O)c1cc(C)c(F)cc1F)c1cccc(C)n1,-97.6%
17,CS(=O)(=O)N1CC(c2nc(N)ncc2-c2ccc(F)cc2)C1,-47.4%
18,Cc1noc(C(C)C)c1C(=O)NCC1CCCN1Cc1ccccc1 (stereo unspecified),65.7%
19,O=C1CC2(CCN(CC3CCOC3)CC2)c2ccccc2N1CC1CC1 (stereo unspecified),12.4%
20,Cc1ccc(OCc2occc2C(=O)O)cc1,-66.2%
21,COC(=O)c1ccc(CNC(C)(C)c2ccccc2OC)o1,1.74%
22,CC1CN(Cc2ccccc2)CCCN1CCCS(C)(=O)=O (stereo unspecified),53.2%
23,CNCc1cc(C)n(-c2ccccc2OC)c1C,30.8%
24,Fc1cccc(N2CCCC3(CN(Cc4ccncc4)CCO3)C2)c1 (stereo unspecified),38.4%

row,SMILES,INHIBITION
1,Clc1ccc(N2CCN(CCCN3CCCCC3)CC2)nc1,69.2%
2,O=C(Cn1cccn1)Nc1ccc(N2CCOCC2)cc1,-6.33%
3,Cc1cc(N2CCC(Cc3ncccn3)C2)ncn1 (stereo unspecified),-89.6%
4,Cc1ccccc1C(C)N(C)Cc1nc2c(cnn2C)c(=O)[nH]1 (stereo unspecified),-198%
5,COCCC1CN(c2nc(-c3ccccc3)nc3c2CCNC3)CCO1 (stereo unspecified),-21.7%
6,CCOc1ccccc1CNC(=O)N1CCC(n2cncn2)CC1,-19.1%
7,COc1cccc(CC2CCCN2CCCO)c1 (stereo unspecified),-8.85%
8,COCCN(Cc1ccccn1)Cc1sccc1C,-158%
9,CCC(NC(=O)c1ccco1)c1ccccc1OCC(=O)N1CCCC1 (stereo unspecified),-51.4%
10,N#Cc1cccc(NC(=O)C2CCCN2c2nccs2)c1 (stereo unspecified),58.1%
11,c1cnc(Nc2cc(CCC3CCNCC3)ccn2)cn1,-32%
12,Cc1ccc2c(c1)OC(C)(C)CC2NC(=O)C1CCN(C)CC1 (stereo unspecified),30.2%
13,OC(c1ccccn1)C1CCN(Cc2cc3n(n2)CCNC3)CC1 (stereo unspecified),-27.2%
14,CC(=O)N1[C@H](Cn2cncn2)C[C@@H]2CN(Cc3ccncc3)CC[C@@H]21,-149%
15,Cn1ccnc1CN1CCC2(COCCN(Cc3ccsc3)C2)C1 (stereo unspecified),52%
16,Cn1ccnc1CNC[C@H]1Cn2cc(-c3ccccc3)nc2CO1,56.4%
17,C=Cc1ccc(CN2C(=O)C3(CCNCC3)Nc3ccccc32)cc1,87.7%
18,COc1ccc(-n2cnnc2SCC(=O)NC(C)C)cn1,-44.5%
19,CSc1ccc(CN2C[C@@H]3CC[C@@](O)(c4ccc(C)cn4)[C@@H]3C2)cc1,57.5%
20,CS(=O)(=O)CCC(=O)N1C[C@H]2CC[C@@H](C1)N(Cc1ccccc1)C2=O,-72.6%
21,Cc1ccc(NC(=O)Cn2ncc(SCC(N)=O)c(Cl)c2=O)c(F)c1,-57.4%
22,COCCN(C)C(=O)c1nc2c(s1)CCCN2c1ccc(C)nn1,-53.3%
23,Cc1ccc(CNC(=O)c2cc(Cn3ccnc3C(C)C)[nH]n2)o1,-76.4%
